# Laboratory results: PubChem BioAssay (NCI)
# This is part of a sample that, as a whole, favours compounds with a hit. Of some 79,000 tested, about 15% had one in any assay. A number with no mark means an inactive call. Activity calls are given as the source filed them. No stated cut-off is given here; in the data, active means growth inhibition above about 70%; inactive means the rest.
# Assays:
# [1] = NCI Yeast Anticancer Drug Screen. Data for the rad52 strain (AID 147);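 further: 0% = growth of vehicle-treated control cultures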; conditions: S. cerevisiae rad52 mutant growth inhibition, active compounds read high
# Method in brief: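 Measured: yeast growth inhibition. System: strain with a defined DNA damage repair alteration. Reference: vehicle-treated control cultures.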
# [2] = NCI Yeast Anticancer Drug Screen. Data for the wt1 strain (AID 149);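 further: 0% = growth of vehicle-treated wt1 cultures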; conditions: S. cerevisiae wt1 strain (SPY 50644) growth inhibition, active compounds read high
# Method in brief: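 wt1 yeast, compound-treated; % growth inhibition vs vehicle control.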
# [3] = NCI Yeast Anticancer Drug Screen. Data for the rad50EPP+ strain (AID 151);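 further: 0% = growth of vehicle-treated control cultures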; conditions: S. cerevisiae rad50 mutant strain, active compounds read high
# Method in brief: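 One strain with a rad50 alteration (rad50EPP+) was compound-treated, its growth then compared to that of vehicle controls.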
# [4] = NCI Yeast Anticancer Drug Screen. Data for the mgt1 strain (AID 153); conditions: S. cerevisiae mgt1 mutant growth inhibition, active compounds read high
# Method in brief: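 After exposure of the mgt1 yeast mutant to compound, growth was measured and reported as inhibition compared with vehicle controls.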
# [5] = NCI Yeast Anticancer Drug Screen. Data for the rad50 strain (AID 155);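 further: 0% = growth of vehicle-only cultures of the same strain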; conditions: S. cerevisiae rad50 strain growth inhibition, active compounds read high
# Method in brief: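 Genetically altered yeast (DNA repair pathway); compound treatment; growth inhibition vs vehicle ctrl.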
# [6] = NCI Yeast Anticancer Drug Screen. Data for the mec2-1 strain (AID 157); conditions: S. cerevisiae mec2-1 strain, active compounds read high
# Method in brief: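 Test agents were screened against the mec2-1 yeast strain, with defined DNA repair or cell cycle alteration. Growth was scored as inhibition against vehicle-only controls.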
# [7] = NCI Yeast Anticancer Drug Screen. Data for the rad14 strain (AID 159);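 further: 0% = growth of vehicle-treated control cultures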; conditions: S. cerevisiae rad14 strain growth inhibition, active compounds read high
# Method in brief: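 Test compounds were applied to a repair-deficient yeast strain. Its growth was then compared with that of cultures given vehicle alone, and inhibition was expressed relative to those controls.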
# [8] = NCI Yeast Anticancer Drug Screen. Data for the sgs1 mgt1 strain (AID 161);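 further: 0% = growth of cultures given vehicle only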; conditions: S. cerevisiae sgs1 mgt1 strain, active compounds read high
# Method in brief: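 Genetically altered yeast, compound exposure, growth inhibition relative to vehicle.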
# [9] = NCI Yeast Anticancer Drug Screen. Data for the CLN2oe strain (AID 163);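 further: 0% = growth of vehicle-only control cultures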; conditions: S. cerevisiae CLN2oe strain, active compounds read high
# Method in brief: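 Here, growth inhibition in a cell-cycle-altered yeast strain after compound exposure was quantified against vehicle control growth.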
# [10] = NCI Yeast Anticancer Drug Screen. Data for the cln2 rad14 strain (AID 165);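 further: 0% = growth equal to vehicle treated cultures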; conditions: S. cerevisiae cln2 rad14 strain, active compounds read high
# Method in brief: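 Growth of compound-exposed yeast (cln2 rad14 genotype) measured and expressed as inhibition relative to vehicle.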
# [11] = NCI Yeast Anticancer Drug Screen. Data for the bub3 strain (AID 167); conditions: S. cerevisiae bub3 mutant strain, active compounds read high
# Method in brief: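 Yeast carrying a defined mutation is treated with each compound, and growth is compared with that of vehicle-exposed cells to give inhibition.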
# [12] = NCI Yeast Anticancer Drug Screen. Data for the wt2 strain (AID 169);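 further: 0% = growth of vehicle-treated yeast cultures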; conditions: S. cerevisiae wt2 strain growth inhibition, active compounds read high
# Method in brief: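 Genetically defined yeast strains from a DNA-repair/cell-cycle panel were used. Compound-exposed yeast growth was measured, and the inhibition was calculated relative to vehicle treatment.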
# [13] = NCI Yeast Anticancer Drug Screen. Data for the mlh1 strain (AID 171);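 further: 0% = growth of vehicle-treated control cultures of the same strain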; conditions: S. cerevisiae mlh1 strain growth inhibition, active compounds read high
# Method in brief: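 Here the genetically defined yeast mutant is grown with each compound, and the extent to which its growth falls below that of vehicle-exposed cells is reported.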
# [14] = NCI Yeast Anticancer Drug Screen. Data for the sgs1 strain (AID 173);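 further: 0% = growth of vehicle-only control cultures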; conditions: S. cerevisiae sgs1 mutant, active compounds read high
# Method in brief: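 Relative growth inhibition, referenced to vehicle, was determined in a yeast strain with a defined alteration affecting DNA damage repair or cell cycle control after compound exposure.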
# [15] = NCI Yeast Anticancer Drug Screen. Data for the mlh1 rad18 strain (AID 175); conditions: S. cerevisiae mlh1 rad18 strain growth inhibition, active compounds read high
# Method in brief: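 In this whole-cell yeast screen, a strain with altered DNA damage repair is challenged with compound, and its growth is measured against matched vehicle-treated controls.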
# [16] = NCI Yeast Anticancer Drug Screen. Data for the rad18 strain (AID 177); conditions: S. cerevisiae rad18 mutant growth inhibition, active compounds read high
# Method in brief: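 Screen uses a yeast strain with a defined lesion in DNA damage repair; compound effect is read as loss of growth compared to untreated vehicle cultures.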
# [17] = at 5.0 µM (retest, dose inferred, filed as 0.5)
# [18] = at 50.0 µM (retest, dose inferred, filed as 5.0)
structure (smiles),measurement,setting,value
CC(=O)SC(C[N+](=O)[O-])c1ccccc1 (stereo not drawn),growth inhibition,[1]; at 1.2 µM,55%
same,growth inhibition,[1]; at 3.7 µM,76% (active)
same,growth inhibition,[1]; at 11.0 µM,88% (active)
same,growth inhibition,[1]; at 33.0 µM,99% (active)
same,growth inhibition,[1]; at 100.0 µM,99% (active)
same,growth inhibition,[2]; at 1.2 µM,0%
same,growth inhibition,[2]; at 3.7 µM,0%
same,growth inhibition,[2]; at 11.0 µM,17%
same,growth inhibition,[2]; at 33.0 µM,95% (active)
same,growth inhibition,[2]; at 100.0 µM,100% (active)
same,growth inhibition,[3]; at 1.2 µM,89% (active)
same,growth inhibition,[3]; at 3.7 µM,92% (active)
same,growth inhibition,[3]; at 11.0 µM,95% (active)
same,growth inhibition,[3]; at 33.0 µM,99% (active)
same,growth inhibition,[3]; at 100.0 µM,99% (active)
same,growth inhibition,[4]; at 1.2 µM,1%
same,growth inhibition,[4]; at 3.7 µM,4%
same,growth inhibition,[4]; at 11.0 µM,18%
same,growth inhibition,[4]; at 33.0 µM,81% (active)
same,growth inhibition,[4]; at 100.0 µM,100% (active)
same,growth inhibition,[5]; at 1.2 µM,81% (active)
same,growth inhibition,[5]; at 3.7 µM,92% (active)
same,growth inhibition,[5]; [17],87% (active)
same,growth inhibition,[5]; at 11.0 µM,96% (active)
same,growth inhibition,[5]; at 33.0 µM,99% (active)
same,growth inhibition,[5]; [18],98% (active)
same,growth inhibition,[5]; at 50.0 µM,99.2% (active)
same,growth inhibition,[5]; at 100.0 µM,99% (active)
same,growth inhibition,[6]; at 1.2 µM,5%
same,growth inhibition,[6]; at 3.7 µM,17%
same,growth inhibition,[6]; [17],-15%
same,growth inhibition,[6]; at 11.0 µM,52%
same,growth inhibition,[6]; at 33.0 µM,94% (active)
same,growth inhibition,[6]; [18],99% (active)
same,growth inhibition,[6]; at 50.0 µM,99.6% (active)
same,growth inhibition,[6]; at 100.0 µM,100% (active)
same,growth inhibition,[7]; at 1.2 µM,14%
same,growth inhibition,[7]; at 3.7 µM,28%
same,growth inhibition,[7]; at 11.0 µM,42%
same,growth inhibition,[7]; at 33.0 µM,98% (active)
same,growth inhibition,[7]; at 100.0 µM,99% (active)
same,growth inhibition,[8]; [17],-7%
same,growth inhibition,[8]; [18],98% (active)
same,growth inhibition,[8]; at 50.0 µM,95.8% (active)
same,growth inhibition,[9]; at 1.2 µM,7%
same,growth inhibition,[9]; at 3.7 µM,19%
same,growth inhibition,[9]; at 11.0 µM,38%
same,growth inhibition,[9]; at 33.0 µM,78% (active)
same,growth inhibition,[9]; at 100.0 µM,99% (active)
same,growth inhibition,[10]; [17],-20%
same,growth inhibition,[10]; [18],98% (active)
same,growth inhibition,[10]; at 50.0 µM,31.1%
same,growth inhibition,[11]; at 1.2 µM,23%
same,growth inhibition,[11]; at 3.7 µM,30%
same,growth inhibition,[11]; [17],8%
same,growth inhibition,[11]; at 11.0 µM,68%
same,growth inhibition,[11]; at 33.0 µM,97% (active)
same,growth inhibition,[11]; [18],98% (active)
same,growth inhibition,[11]; at 50.0 µM,95.2% (active)
same,growth inhibition,[11]; at 100.0 µM,99% (active)
same,growth inhibition,[12]; at 1.2 µM,-3%
same,growth inhibition,[12]; at 3.7 µM,-4%
same,growth inhibition,[12]; at 11.0 µM,14%
same,growth inhibition,[12]; at 33.0 µM,99% (active)
same,growth inhibition,[12]; at 100.0 µM,99% (active)
same,growth inhibition,[13]; at 1.2 µM,5%
same,growth inhibition,[13]; at 3.7 µM,11%
same,growth inhibition,[13]; at 11.0 µM,33%
same,growth inhibition,[13]; at 33.0 µM,96% (active)
same,growth inhibition,[13]; at 100.0 µM,99% (active)
same,growth inhibition,[14]; at 1.2 µM,15%
same,growth inhibition,[14]; at 3.7 µM,41%
same,growth inhibition,[14]; at 11.0 µM,62%
same,growth inhibition,[14]; at 33.0 µM,100% (active)
same,growth inhibition,[14]; at 100.0 µM,99% (active)
same,growth inhibition,[15]; [17],-37%
same,growth inhibition,[15]; [18],98% (active)
same,growth inhibition,[15]; at 50.0 µM,99.5% (active)
same,growth inhibition,[16]; at 1.2 µM,19%
same,growth inhibition,[16]; at 3.7 µM,33%
same,growth inhibition,[16]; at 11.0 µM,55%
same,growth inhibition,[16]; at 33.0 µM,93% (active)
same,growth inhibition,[16]; at 100.0 µM,99% (active)
